Most compounds without a hit are left out; they make up all but 6% or so of the library.
D1 PAM: Potentiators of Human D1 Dopamine Receptor: qHTS; D(1A) dopamine receptor (Homo sapiens), P21728; HEK293 TREx D1 cells, calcium flux, dopamine EC20 potentiation; potentiation, % at 10 µM; 360,000 compounds, 0.036% hits; in the data active = potentiation above about 30%; note: 0% is about no effect
Target sequence (P21728 whole entry, looked up): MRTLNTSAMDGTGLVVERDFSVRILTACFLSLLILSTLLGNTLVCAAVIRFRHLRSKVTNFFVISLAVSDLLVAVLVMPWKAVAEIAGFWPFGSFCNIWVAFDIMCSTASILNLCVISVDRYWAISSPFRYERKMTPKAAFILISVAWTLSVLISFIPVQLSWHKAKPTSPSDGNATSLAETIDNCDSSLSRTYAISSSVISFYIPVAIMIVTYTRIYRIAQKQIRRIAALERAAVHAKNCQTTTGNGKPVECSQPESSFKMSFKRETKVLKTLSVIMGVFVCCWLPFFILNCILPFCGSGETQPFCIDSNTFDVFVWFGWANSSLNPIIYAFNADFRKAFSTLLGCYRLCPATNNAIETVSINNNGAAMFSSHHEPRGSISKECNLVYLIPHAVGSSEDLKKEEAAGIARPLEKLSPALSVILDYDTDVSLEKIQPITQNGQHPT
D1 agonist: Allosteric Agonists of the Human D1 Dopamine Receptor: qHTS | D(1A) dopamine receptor (Homo sapiens), P21728 | HEK293 T-REx D1 cells, calcium flux, agonist mode | activation, % at 2 µM | 360,000 compounds, 1% hits; in the data active = activation above about 30%; note: 0% is about no effect
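Inducible HEK293 T-REx D1 cells, force-coupled to calcium signalling, were plated at 4000 cells/well with tetracycline and held overnight at 30 C. After no-wash calcium dye loading, compound-evoked calcium rise over 180 s flagged agonists.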
DRD3 agonist: qHTS of D3 Dopamine Receptor Agonist: qHTS; AID 652048, 2013; D(3) dopamine receptor (Homo sapiens), P35462; D3R DiscoveRx beta-arrestin cells, luminescence, 90 min; max activation, %; 410,000 compounds, 0.58% hits; in the data active = max activation above about 30%; note: 0% is about no effect
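Agonist-mode cell screen: cells plated at 1500/well and incubated overnight at 37 °C, then exposed to library compounds for 90 min at 37 °C. Detection reagent was added for 30–60 min at room temperature, and luminescence was read.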
D3 antag: qHTS of D3 Dopamine Receptor Antagonist: qHTS; D3R cells, DiscoveRx beta-arrestin luminescence, antagonist mode; stronger effect = lower value; max response, negative = inhibition, %; D(3) dopamine receptor (Homo sapiens), P35462; 360,000 compounds, 2.5% hits; in the data active = max response below about -50%; inconclusive = no clear call, values can overlap the other calls; note: % is set by controls: 0 for no effect and ±100 for the full control effect
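Cells expressing the human receptor were seeded at 1500 cells/well, incubated overnight at 37 degrees C in 5% CO2, then exposed to library compounds with dopamine controls for 90 minutes at 37 degrees C before luminescent detection.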
D1 antag: Antagonist of Human D 1 Dopamine Receptor: qHTS; HEK293 TREx D1 cells, calcium flux, dopamine EC80; stronger effect = lower value; activity change, negative = inhibition, % at 10 µM; D(1A) dopamine receptor (Homo sapiens), P21728; 360,000 compounds, 3.2% hits; AID 504652, 2011; in the data active = activity change below about -30%; note: % is set by controls: 0 for no effect and ±100 for the full control effect
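Antagonism measured as reduced calcium response to an EC80 dopamine addition following 180 s compound pre-read; cells were inducible HEK293 Trex D1 plated overnight at 30 C, read kinetically at 1 cycle/sec.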
Numbers without * were called inactive; ? = inconclusive; / = no result shown.

SMILES	D1 PAM	D1 agonist	DRD3 agonist	D3 antag	D1 antag
Cc1c(CN2CCN(CC(C)(C)C)C(CCO)C2)[nH]c2ccccc12 (stereo unspecified)	-2	3	3	0	21
COc1ccc(-c2cn(CCC(=O)O)c(-c3ccc(Cl)nc3)n2)cc1	-4	0	52*	37	13
Cc1cccc(NC(=O)CSc2nc(=O)n(Cc3cccnc3)c3c2CCC3)c1C	0	-5	5	/	/
Cc1nc(C#N)c(N/N=C/c2c(F)cccc2Cl)o1	-6	-1	-2	-64*	12
Oc1cccc(Nc2nc(-c3ccccc3Cl)nc3ccccc23)c1	-6	0	3	1	-25
COc1cccc(CNS(=O)(=O)c2c(C(=O)N3CCC(C)CC3)c(C)n(C)c2C)c1	0	-1	-2	/	12
CC(=O)c1ccc(NC(=O)CN2CCN(c3ncccn3)CC2)cc1	-3	4	70*	-24	1
Cc1cccc(C(=O)Nc2sc3c(c2C(=O)N2CCCCC2)CCC(C)C3)c1 (stereo unspecified)	0	0	4	/	-6
CCc1nc(NCC2CC2)c2nnn(Cc3ccccc3)c2n1	/	/	1	?	/
O=C(CN1C2CCCC1CC(NC(=O)C1CCCCC1)C2)Nc1ccccc1 (stereo unspecified)	1	0	-8	2	-4
COC(=O)[C@@]12C[C@@H](CC(=O)N3CCCC3)C(=O)N(Cc3ccco3)C1=CCC(C)(C)C2	/	/	-13	-23	/
Cc1nc2ccc(NC(=O)c3cc([N+](=O)[O-])cc([N+](=O)[O-])c3Cl)cc2s1	-3	1	11	-68*	-55*
OCCC1CN(Cc2cccc(-c3ccco3)c2)CCN1Cc1ccsc1 (stereo unspecified)	-1	4	-10	-77*	5
O=C(CSCc1cc(=O)c2ccccc2[nH]1)Nc1cccc(C(F)(F)F)c1	-2	0	-16	/	10
CC(=O)OCCn1c2nc(=O)[nH]c(=O)c-2nc2cc(C)c(C)cc21	30	482*	-5	0	5
COc1ccccc1C(c1nnnn1C1CCCC1)N1CCN2CCCC2C1 (stereo unspecified)	-6	-1	-7	6	-10
Cc1ccc(Cn2c(C)nc3ccc([N+](=O)[O-])cc3c2=O)cc1	-5	1	5	1	-25
O=C(Nc1nnc([C@@H]2C[C@H](O)[C@@H](CO)O2)s1)c1cccc(OC(F)(F)F)c1	/	/	2	2	/
O=S(=O)(c1cc(F)ccc1F)N1CCN(c2ccccn2)CC1	0	0	8	7	-52*
O=P(O)(CCc1ccccn1)CN1CCCCC1	-4	1	-3	-14	-32*
Brc1ccccc1OCCCCCN1CCCC1	-8	1	/	/	-3
S=C(Nc1ccc(Cl)cc1)NC1CCN(Cc2ccccc2)CC1	0	39*	-21	-60*	-78*
O=c1c2cc(N3CCOCC3)ccc2[nH]c(=S)n1CCCN1CCCC1	0	-3	-11	-73*	1
C/C=C/c1ccc(OC)c(OC(C)=O)c1	-6	1	1	23	-76*
O=S(=O)(Nc1ccc(-c2ccc(N3CCCCCC3)nn2)cc1)c1ccc(C(F)(F)F)cc1	2	4	-3	/	14
CCOC(=O)N1CCc2c(sc3c2c(=O)n(-c2ccc(F)cc2)c(=O)n3CC(=O)c2ccccc2)C1	0	-2	14	/	24
CCc1ccc(S(=O)(=O)NC(=S)NC2CCCCC2)cc1	-6	4	-5	-67*	-8
Cc1ccc(O)c(N=CC2=C(O)c3ccccc3C2=O)c1	-4	1	-12	-54*	-18
CC1(C(=O)NCCOc2ccccc2Cl)CC1(Cl)Cl (stereo unspecified)	-5	1	-3	-7	-65*

Screens as filed in PubChem BioAssay.
